Several values for one entry are separate records, joined by “and”; a condition that tells them apart may be missing. Equal values may be shown once. Results filed as inconclusive are left out. Activity calls are given as the source filed them. Unless noted, the call rests on the fitted dose curve; in most records, active means well fitted curve in the direction sought with a large enough effect; inconclusive means small, poorly fitted or top-dose-only effect, or another doubt; inactive means no such curve, though single readings can be large; an effect the other way counts as inactive or inconclusive.
Experiments:
[1] = Cell Viability - BJ (AID 421; calls by dose curve;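 further: potency means the concentration at half of the fitted maximal effect; cells exposed to compound for 40 hours at 37 °C before readout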); settings: BJ fibroblast viability, qHTS
Procedure, shortened: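 Quantitative HTS: ATP depletion in BJ cells after 40 hr compound exposure in complete culture medium, detected with CellTiter-Glo; AC50 from standard Hill fits.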

[2] = Cell Viability - HepG2 (AID 433; calls by dose curve;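 further: potency means the concentration at half of the fitted maximal effect; cells exposed to compound for 40 hours; potency for ATP loss meaning cytotoxicity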); settings: qHTS
Procedure, shortened: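 HepG2 hepatocellular carcinoma cells (1500/well) were treated with compounds for 40 h at 37 °C in complete medium; intracellular ATP was read by CellTiter-Glo luminescence. Data were normalized to DMSO and 100 uM tamoxifen, and AC50 came from Hill fits.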

[3] = Cell Viability - HUV-EC-C (AID 542);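 further: cells exposed to compound for 40 hours; on the % scale 0 is the no-effect control and ±100 the full control effect; nearly all actives have a fitted effect of over 35% in size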
Procedure, shortened: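 Concentration-dependent ATP loss in HUV-EC-C cells is the measure. Exposure lasts 40 hr at 37 °C; luminescence follows CellTiter-Glo addition, and Hill fits give AC50.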

[4] = Cell Viability - Renal Proximal Tubule (AID 545); settings: renal proximal tubule cells viability, primary cells of rat origin; activity change, negative = cytotoxicity: at 91.7 µM (top of the series);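 further: cells exposed to compound for 40 hours; nearly all actives have a fitted effect of over 40% in size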; further: potency means the concentration at half of the fitted maximal effect;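 on activity change, negative = cytotoxicity: 0% = DMSO only and -100% = 100 µM tamoxifen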
Procedure, shortened: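 Primary rat renal proximal tubule cells (1000/well) were treated with compounds for 40 hr at 37 °C in complete medium. Intracellular ATP was measured by CellTiter-Glo luminescence, and AC50 values came from Hill-equation fits of concentration-response data.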

[5] = Cell Viability - Mesenchymal (AID 546); settings: mesenchymal cells viability, qHTS; activity change, negative = cytotoxicity: at 91.7 µM (top of the series);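 further: cells exposed to compound for 40 hours before reading; 0% = DMSO only and -100% = 100 µM tamoxifen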
Procedure, shortened: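 In this qHTS cytotoxicity format, glomerulus-derived human mesenchymal kidney cells received compound for 40 hr, then luciferase-based ATP quantitation. Concentration-response data were fitted with the Hill equation.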

[6] = MultiTox-Fluor Cytotoxicity Assay - LYMP1-003 - Dead Cells (AID 961);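 further: cells exposed to compound for 16 h at 37 °C; nearly all actives have a fitted effect of over 70% in size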; further: potency means the concentration at half of the fitted maximal effect
Procedure, shortened: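 Acute toxicity is scored as increased dead-cell protease activity in human lymphoblastoid LYMP1-003 cells after 16 h compound exposure in complete culture medium. Activity is normalized to DMSO basal and 15 uM tetraoctylammonium bromide as full response.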

[7] = Cell Viability - LYMP2-003 (AID 965);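 further: cells exposed to compounds for 24 h before reading; 0% = DMSO only and full effect = 92 µM tetraoctylammonium bromide; nearly all actives have a fitted effect of over 50% in size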
Procedure, shortened: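 Human lymphoblastoid cells (2500/well) were pre-incubated 5 hr at 37 C, then exposed to compounds over a concentration range for 24 hr at 37 C. Intracellular ATP was read by CellTiter-Glo luminescence; AC50 came from Hill-equation fits.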

[8] = Cell Viability - LYMP2-011 (AID 969); further: nearly all actives have a fitted effect of over 60% in size; further: potency means the concentration at half of the fitted maximal effect
Procedure, shortened: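 Cells seeded at 2500 per well rest 5 hr before compound addition, then incubate 24 hr at 37 C. CellTiter-Glo reagent is added for 30 min at room temperature before luminescence detection.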

[9] = Cell Viability - LYMP2-023 (AID 975);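 further: cellular ATP measured by luciferase luminescence as viability proxy; plate controls were DMSO only for no effect and 92 µM tetraoctylammonium bromide control for full effect; nearly all actives have a fitted effect of over 55% in size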
Procedure, shortened: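 In this qHTS, ATP-based luciferase luminescence (CellTiter-Glo) is quantified in human lymphoblastoid cells after 24 hr compound treatment at 37 C; tetraoctylammonium bromide serves as positive control. Concentration-response curves are Hill-fitted to give AC50.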

[10] = Cell Viability - LYMP2-025 (AID 976);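 further: plate controls were DMSO only for no effect and tetraoctylammonium bromide control for full effect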
Procedure, shortened: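 Luminescent ATP readout after 24 hr treatment of a human lymphoblastoid line (LYMP2-025, 2500 cells/well, 37 C). Reagent developed 30 min at room temperature; AC50 fitted with the Hill equation.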

[11] = Cell Viability - LYMP2-002 (AID 977);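 further: compound exposure lasted 24 h at 37 °C; plate controls were DMSO only for no effect and 92 µM tetraoctylammonium bromide for full effect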
Procedure, shortened: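 In this qHTS viability screen, 2500 human lymphoblastoid cells per well receive compound for 24 hr at 37 C, and luciferase-based ATP luminescence gives the viability signal. Tetraoctylammonium bromide serves as positive control.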

[12] = Cell Viability - LYMP2-008 (AID 980); further: nearly all actives have a fitted effect of over 60% in size; further: potency means the concentration at half of the fitted maximal effect; on activity change, negative = cytotoxicity: on the % scale 0 is the no-effect control and ±100 the full control effect
Procedure, shortened: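 Measured: ATP-dependent luminescence, proportional to viable cell number, in human lymphoblastoid cells treated 24 hr with compound in complete culture medium. Values are AC50s from Hill-equation modelling of qHTS titrations.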

[13] = Cell Viability - LYMP2-014 (AID 983);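 further: plate controls were DMSO only for no effect and 92 µM tetraoctylammonium bromide for full effect; nearly all actives have a fitted effect of over 50% in size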
Procedure, shortened: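 Quantitative HTS in lymphoblastoid cells: 24 hr compound exposure, then CellTiter-Glo ATP luminescence. Positive control was tetraoctylammonium bromide, 6.4pM to 92 uM.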

[14] = Cell Viability - LYMP2-016 (AID 984); further: on the % scale 0 is the no-effect control and ±100 the full control effect; nearly all actives have a fitted effect of over 55% in size
Procedure, shortened: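 Human lymphoblastoid cells (LYMP2-016), 2500/well in complete medium, preincubated 5 hr at 37 C, then compound-treated 24 hr at 37 C. Intracellular ATP read by CellTiter-Glo luminescence after 30 min at room temperature; AC50 from Hill-equation concentration-response fits.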

[15] = Cell Viability - LYMP2-026 (AID 989); further: on the % scale 0 is the no-effect control and ±100 the full control effect; nearly all actives have a fitted effect of over 50% in size
Procedure, shortened: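 Acute toxicity screen in complete culture medium, with 24 hr compound exposure at 37 C. Viability read as cellular ATP via luciferase reaction, with tetraoctylammonium bromide (6.4pM to 92 uM) as positive control.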

[16] = Cell Viability - LYMP1-002 - Assay at 40 hr (AID 994);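 further: 0% = DMSO only and full inhibition = 92 µM tetraoctylammonium bromide; nearly all actives have a fitted effect of over 60% in size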
Procedure, shortened: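 Concentration-dependent ATP loss after 40 hr treatment at 37 C defined toxicity; AC50 values were obtained by fitting the standard Hill equation.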

[17] = qHTS assay for small molecule antagonists of retinoid X receptor alpha signaling (AID 588546; active means well fitted inhibition curve with a large enough effect in the signal ratio, with a control signal flat, not every such curve was filed as active; the % refers to the signal ratio;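 further: cells stimulated with 9-cis-retinoic acid as agonist; on the % scale 0 is the no-effect control and ±100 the full control effect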); settings: HEK293T RXRa-UAS-bla, beta-lactamase ratio, antagonist mode; measured here: W530 green channel, cytotoxicity proxy
Procedure, shortened: (§1)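 Beta-lactamase reporter inhibition, read as CCF4 fluorescence ratio (ex 405, em 460/530 nm) after 2 h at RT. HEK293T UAS-bla cells, 2500/well, were stimulated with 9-cis-RA at 500 or 100 nM final alongside test compound for 18 h at 37 C.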

[18] = target: Retinoic acid receptor RXR-alpha (Homo sapiens) (UniProt P19793); assay: as above; settings: HEK293T RXRa-UAS-bla, beta-lactamase ratio, antagonist mode
Chain of Retinoic acid receptor RXR-alpha (Homo sapiens) (P19793 whole entry, looked up): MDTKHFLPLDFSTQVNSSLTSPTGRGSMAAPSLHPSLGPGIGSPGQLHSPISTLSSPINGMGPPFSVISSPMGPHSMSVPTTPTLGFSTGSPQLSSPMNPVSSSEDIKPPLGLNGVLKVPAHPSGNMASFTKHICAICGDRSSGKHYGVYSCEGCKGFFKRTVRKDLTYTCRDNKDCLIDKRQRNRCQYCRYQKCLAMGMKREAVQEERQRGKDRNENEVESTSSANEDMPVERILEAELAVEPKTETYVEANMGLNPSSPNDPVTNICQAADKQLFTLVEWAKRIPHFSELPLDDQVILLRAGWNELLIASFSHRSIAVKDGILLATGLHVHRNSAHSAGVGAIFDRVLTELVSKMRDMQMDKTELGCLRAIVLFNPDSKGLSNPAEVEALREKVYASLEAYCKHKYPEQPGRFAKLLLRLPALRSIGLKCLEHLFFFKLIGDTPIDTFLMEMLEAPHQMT
Procedure, shortened: as §1

[19] = qHTS assay for environmental chemicals that activate the Aryl hydrocarbon Receptor (AhR) signaling pathway (AID 651777); settings: 1A2-DRE human hepatoma cells, luciferase, 24 h; activation: stronger effect = higher value; further: nearly all actives have a fitted effect of over 15% in size; further: potency means the concentration at half of the fitted maximal effect; on activation: % of control where 0% means no effect
Procedure, shortened: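 AhR activation is scored as a rise in luciferase from a stable DRE–CYP1A2 promoter construct in human hepatoma cells. Treatment lasts 24 hr at 37 C; detection uses One-Glo after 30 min at room temperature.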

[20] = Cell Viability - LYMP2-013 (AID 970); further: nearly all actives have a fitted effect of over 55% in size; further: potency means the concentration at half of the fitted maximal effect
Procedure, shortened: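 In complete culture medium, human lymphoblastoid cells were dosed for 24 hr at 37 C, with tetraoctylammonium bromide (6.4pM to 92 uM) as positive control. Viability reflects luciferase-based ATP signal; AC50 derived from concentration-response curves.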

Clc1nc2ccccc2nc1Cl
-14.8%: max response [17]
inactive: Potency [1] > 92 µM | Potency [2] > 92 µM | Potency [3] | Potency [4] | Potency [5] | Potency [6] | Potency [7] | Potency [8] | Potency [9] | Potency [10] | Potency [11] | Potency [12] | Potency [13] | Potency [14] | Potency [15] | Potency [16] | max response [18] 31% | activation [19] 0.0222%

O=[N+]([O-])c1cc(N(CCO)CCO)ccc1NCCO
inactive: Potency [6] | Potency [8] | Potency [10] | Potency [11] | Potency [12] | Potency [13] | Potency [14] | Potency [15] | Potency [16] | max response [18] 0.262% and 0.951% | activation [19] -2.68% and -1.58%
5.15% and -22.9%: max response [17]

O=[N+]([O-])c1cc(Cl)c(Cl)c(Cl)c1Cl
active: Potency [6] 50.1 µM
11.9%: max response [17]
inactive: Potency [1] > 92 µM | Potency [2] > 92 µM | Potency [3] | Potency [4] | Potency [5] | Potency [7] | Potency [9] | Potency [10] | Potency [11] | Potency [14] | Potency [15] | Potency [16] | max response [18] -21.8% | activation [19] -0.451%

C/C=C1/C(=O)C[C@H]2[C@@H]3CCC4=CC(=O)CC[C@]4(C)[C@H]3CC[C@]12C
active: Potency [6] 50.1 µM | Potency [8] 50.1 µM | Potency [20] 50.1 µM | Potency [12] 50.1 µM
inactive: Potency [1] > 92 µM | Potency [2] > 92 µM | Potency [3] | Potency [7] | activation [19] 1.95%

C=C(C#N)C(=O)OCC
inactive: Potency [1] > 92 µM | Potency [2] > 92 µM | Potency [3] | Potency [4] | Potency [5] | Potency [6] | Potency [7] | Potency [8] | Potency [20] | Potency [9] | Potency [10] | Potency [11] | Potency [12] | Potency [13] | Potency [14] | Potency [15] | Potency [16] | max response [18] 9.58% | activation [19] -0.801%
-6.72%: max response [17]

Nc1ccc(-c2ccc(N)c(O)c2)cc1O
-41.6%: max response [17]
inactive: Potency [1] > 92 µM | Potency [2] > 92 µM | Potency [3] | Potency [4] | Potency [5] | Potency [6] | Potency [20] | Potency [9] | Potency [10] | Potency [11] | Potency [12] | Potency [13] | Potency [14] | Potency [15] | Potency [16] | max response [18] -12% | activation [19] -0.254%

O=CC(=O)c1ccccc1
-7.19%: max response [17]
inactive: Potency [1] > 92 µM | Potency [2] > 92 µM | Potency [3] | Potency [4] | Potency [5] | Potency [7] | Potency [8] | Potency [20] | Potency [9] | Potency [10] | Potency [13] | Potency [14] | Potency [16] | max response [18] 6.37% | activation [19] 0.568%

Nc1ccc(N=Nc2ccccc2)c(N)c1
inactive: Potency [1] > 92 µM | Potency [2] > 92 µM | Potency [4] | Potency [6] | Potency [7] | Potency [8] | Potency [20] | Potency [9] | Potency [10] | Potency [11] | Potency [12] | Potency [13] | Potency [14] | Potency [15] | Potency [16] | max response [18] -15%
-9.61%: max response [17]

C[C@@H]1CC2(OC(O)[C@]3(C)O[C@H]23)O[C@H]2C[C@@]3(C)[C@@H]4CC[C@H]5C(C)(C)C(O[C@@H]6OC[C@@H](O)[C@H](O)[C@H]6O)CC[C@@]56C[C@@]46CC[C@]3(C)[C@@H]12 (stereo partly drawn)
inactive: Potency [1] > 92 µM | Potency [3] | Potency [6] | Potency [7] | Potency [8] | Potency [20] | Potency [9] | Potency [10] | Potency [11] | activation [19] 0.629%
active: Potency [4] 31.6 µM

O=C(O)c1cc(N=Nc2ccc([N+](=O)[O-])cc2)ccc1O
inactive: Potency [1] > 92 µM | Potency [2] > 92 µM | Potency [3] | Potency [5] | Potency [6] | Potency [7] | Potency [8] | Potency [20] | Potency [9] | Potency [10] | Potency [11] | Potency [12] | Potency [14] | Potency [16]
active: Potency [19] 4.47 µM

From PubChem BioAssay (NCATS)
